# Assay results published in PubChem BioAssay (NCI).
# Compounds without any hit were thinned out: in the full panel of roughly 83,000, 20% have a hit.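 Values shown are percent growth following 48 h exposure of cells in 96-well plates to a single concentration of compound; below 10 was considered active.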 Values without a mark were called inactive. Active and inactive are the calls of the source.
# Assays:
# Experiment in all cases: NCI-60 one-dose screen, 48 h (100 = growth as untreated, 0 = no growth, -100 = all killed)
# Conditions in all cases: 10 µM unless noted
# [1] = tested on: T-47D breast
# [2] = tested on: BT-549 breast
# [3] = tested on: MDA-MB-435 melanoma
# [4] = tested on: SW-620 colon
# [5] = tested on: MCF7 breast
# [6] = tested on: HCT-116 colon
# [7] = tested on: HCC-2998 colon
# [8] = tested on: KM12 colon
SMILES,growth [1],growth [2],growth [3],growth [4],growth [5],growth [6],growth [7],growth [8]
N#Cc1c(N)nc(N)nc1Nc1ccc(Br)cc1,71.4%,86.2%,104%,105%,61.6%,137%,110%,93.9%
COc1ccc(/C=C2\N=C3SC=C(N)N3C2=O)cc1,9.75% (active),11.8%,9.59% (active),21.9%,13.4%,-6.91% (active),40.9%,46.9%
N#Cc1c2c(nc3n[nH]c(N)c13)CCCC2,98%,130%,106%,96%,110%,101%,92.6%,111%
COc1cc(C#N)cc(OC)c1OCCN(CCOc1c(OC)cc(C#N)cc1OC)S(=O)(=O)c1ccc(C)cc1,96.3%,107%,114%,99.6%,108%,81.6%,94.8%,108%
CNC(=O)c1cc(Oc2ccc3nc(NC(=O)Nc4ccc(N5CCC(N(C)C)CC5)cc4)sc3c2)ccn1,78.1%,98.7%,98.8%,71.6%,67.7%,39%,95.4%,60.4%
CC1CN(Cc2ccco2)C(=S)N(c2ccccc2)C1=O (stereo unspecified),83.1%,94.6%,100%,102%,102%,88.9%,113%,99.9%
COc1ccc(CCN2CCCn3c2nc2ccccc2c3=O)cc1,80.8%,29.5%,-15.2% (active),27%,16.8%,14.3%,8.36% (active),14.7%
Cn1c2ccccc2c2c3c(c4c5ccccc5[nH]c4c21)C(=O)N(N)C3=O,30.9%,46.6%,57.9%,44.7%,23.9%,40.7%,74.4%,62.8%
N#CC1=C(N)Oc2c(ccc3ccccc23)C1c1cccs1 (stereo unspecified),64.3%,25%,-31% (active),23.8%,7.97% (active),8.25% (active),16.7%,4.37% (active)
OCCNCCNc1c2ccccc2nc2ccccc12,39.6%,103%,89.4%,59.5%,23.4%,37.7%,52.6%,55.6%
COc1ccc(S(=O)(=O)NCCNc2nccc(-c3c(-c4cccc(N)c4)nc4sccn34)n2)cc1,75.9%,82.8%,103%,113%,90.8%,98%,122%,64.6%
CCN(CC)CCC(=O)Nc1ccc(Cn2nnc3c2C(=O)c2nnn(Cc4ccc(NC(=O)CCN(CC)CC)cc4)c2C3=O)cc1,-58% (active),-94.2% (active),-80.1% (active),-9.46% (active),-60.2% (active),-87.9% (active),-47.2% (active),-6.54% (active)
O=C(CN1CCN(c2cc3c(cc2F)c(=O)c(C(=O)O)cn3C2CC2)CC1)Nc1nc(-c2ccccc2)cs1,72.8%,73.7%,86.6%,91.7%,86.8%,81.2%,92.6%,89.6%
NC1=CSC2=N/C(=C\c3ccc(Cl)cc3)C(=O)N12,79%,75.3%,68%,71.3%,67.2%,66.1%,90.2%,89.2%
CC(C)c1c(C(=O)Nc2ccccc2)c(-c2ccccc2)c(-c2ccc(F)cc2)n1CC[C@@H]1CC=CC(=O)O1,17.1%,-30.6% (active),2.54% (active),-45.1% (active),-22.8% (active),-62.5% (active),-69.8% (active),-60.7% (active)
COc1cc(NCCCCN=C(N)N)c2ncccc2c1,18%,54.4%,104%,80.8%,-48% (active),79.1%,84.3%,47.5%

SMILES,growth [1],growth [2],growth [3],growth [4],growth [5],growth [6],growth [7],growth [8]
C/C(=C(/c1ccc(O)cc1)c1ccc(Cl)cc1)c1ccccc1,-13.5% (active),-78.9% (active),-93.1% (active),-71.4% (active),-63.3% (active),-69.4% (active),-74.9% (active),-86.2% (active)
CCN(CC)Cc1cc(Nc2c3ccccc3nc3cc(Cl)ccc23)ccc1O,-68.2% (active),-58% (active),-92.7% (active),-41% (active),-60.7% (active),-43% (active),-100% (active),-30% (active)
Cc1cc(N/N=C/c2nc(-c3ccc(Cl)cc3)oc2C)c2cc(Br)ccc2n1,74.5%,94%,-38.8% (active),-65.4% (active),-77.8% (active),4.35% (active),89.9%,55.3%
O=C1/C(=C/c2ccc(F)cc2)CN(C(=O)CCN2CCC(=NO)CC2)C/C1=C\c1ccc(F)cc1,-18.9% (active),-26.6% (active),-49.9% (active),-56.5% (active),-48.6% (active),-65.6% (active),-83.3% (active),-77.2% (active)
Nc1c(C(=O)Nc2ccccc2Cl)sc2nc3c(cc12)CCCCCC3,41.4%,39.8%,-16.1% (active),34.3%,13.8%,19.2%,33%,29.2%
O=C1C[C@H](Sc2nc(-c3ccc(F)cc3)cc(C(F)(F)F)n2)[C@H]2CO[C@@H]1O2,62.3%,111%,102%,67.5%,46.4%,75.6%,105%,101%
COc1cc(/C=N/N(C)C)ccc1O,94.4%,105%,106%,90.7%,98.4%,101%,107%,103%
CSc1nc2sc3c(c2c(=O)n1-c1ccc(C(C)C)cc1)CCC(=O)C3,-48.3% (active),3.97% (active),-6.88% (active),-30.3% (active),16%,2.14% (active),16.5%,-42% (active)
CCn1cc2c(cc1=O)-c1nc3ccccc3c3ccnc(c13)C2=O,56.8%,86.2%,63.3%,45.8%,29.6%,50%,78.8%,78.7%
O=c1c2cccc3c(NC4CCCCC4)ccc(c32)c2nc3ccccc3n12,32.5%,94.1%,103%,80.1%,13.5%,85.3%,51.7%,81.1%
CCOC(=S)SCc1ccc(Cl)cc1,120%,96.3%,101%,101%,103%,92.3%,131%,108%
Cn1c(=O)c2c(ncn2CC[N+](C)(C)C)n(C)c1=O,88.8%,115%,104%,106%,99.9%,100%,102%,105%
CN1CCCCC1CCN1c2ccccc2Sc2ccc(Br)cc21 (stereo unspecified),77.9%,68.5%,20.4%,79.6%,21%,28.8%,51.3%,60.7%
CCOC(=O)c1cnc2ccc(Br)cc2c1Nc1cccc(S(=O)(=O)NC)c1,86%,101%,105%,91.9%,91.3%,84.7%,97%,98.7%
CCCCCCCCCC(=O)Oc1ccc(/C(=C(/C)c2ccccc2)c2ccc(OCCN3CCCC3)cc2)cc1,3.1% (active),24.5%,-59% (active),-21.9% (active),-14.1% (active),15.8%,-11.2% (active),15.2%
CC1=C(NCCN2CCCC2)C(=O)c2c(OCc3cccc(Cl)c3)cccc2C1=O,59.9%,14.5%,61.8%,85.1%,57.5%,43.9%,84.4%,81%
